Common to all, as to assay: NCI-60 one-dose screen, 48 h (100 = growth as untreated, 0 = no growth, -100 = all killed)
Assay [1] has as its system MOLT-4 leukemia. As to conditions: 10 µM.
For assay [2], the system named is SR leukemia. Particulars: 10 µM.
Assay [3] deals with RPMI-8226 leukemia. As to conditions: 10 µM.
Assay [4] relates to OVCAR-8 ovarian. Particulars: 10 µM.
The subject of assay [5] is OVCAR-4 ovarian. Particulars: 10 µM.
In assay [6] the test system is SK-OV-3 ovarian. As to conditions: 10 µM.
Assay [7] relates to IGROV1 ovarian. Particulars: 10 µM.
For assay [8], the system named is OVCAR-3 ovarian. As to conditions: 10 µM.
Assay [9] deals with HS 578T breast. As to conditions: 10 µM.
For assay [10], the system named is NCI/ADR-RES ovarian. As to conditions: 10 µM.
The subject of assay [11] is T-47D breast. As to conditions: 10 µM.
Assay [12] relates to MDA-MB-435 melanoma. Particulars: 10 µM.
Assay [13] concerns SW-620 colon. Particulars: 10 µM.
Assay [14] concerns MCF7 breast. Particulars: 10 µM unless noted.
Assay [15] deals with HCT-116 colon. Particulars: 10 µM.
Assay [16] concerns HCC-2998 colon. As to conditions: 10 µM.
Assay [17] has as its system KM12 colon. As to conditions: 10 µM.
Assay [18] concerns OVCAR-5 ovarian. Particulars: 10 µM.
In assay [19] the test system is BT-549 breast. Particulars: 10 µM.

About 83,000 compounds went through this panel and 20% of them were active in at least one assay; those are over-represented in the sample as a whole.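 For each line, cells grew in 96-well plates with the test compound present at a single concentration for 48 hours.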 A number with no mark means an inactive call. The source made the active and inactive calls. Rule for the calls: active = growth percent below 10; inactive = the rest.

Data on eight molecules can be found in PubChem BioAssay (NCI).

Regarding `C[CH2][Hg][S]c1ccccc1C(=O)O`, the growth in assay [1] is 0.484% (active); in assay [2], -5.7% (active); in assay [3] it was -17.6% (active); in [4], -98.1% (active); in assay [5], -36.6% (active); in assay [6], 21.1%. In addition, the growth was 16.9% in [7]; -100% (active) in [8]; -1.53% (active) in assay [9]; -13.9% (active) in assay [10]; -80% (active) in assay [11]; -12.7% (active) in [12]. Moreover, the growth is -87% (active) in [13]; -95.9% (active) in assay [14]; -88.9% (active) in assay [15]; 59.8% in assay [16]; 69.9% in assay [17].
Regarding `CCCCCCCC[N+]12CN3CN(CN(C3)C1)C2`, the growth in [1] is 120%; in [2], 92.7%; in [3], 90.1%; in assay [4], 101%; in [18] it was 96.5%; in [5], 99.2%. The growth in [6] is 103%; in assay [7], 108%; in assay [8], 97.9%; in [9], 92.4%; in [10] it was 98.9%; in [12], 95%. The growth in [13] is 89.7%; in [14], 91.4%; in [15] it was 93.6%; in assay [16] it was 98.3%; in assay [17], 98.4%.
In the case of `O=C1CCC(=O)N1SC(Cl)(Cl)Cl`, the growth is 90.4% in [1]; 95.2% in assay [2]; 106% in assay [4]; 110% in [18]; 110% in [5]; 109% in [6]. Besides, the growth was 92.6% in assay [7]; 122% in [8]; 110% in assay [10]; 118% in assay [11]; 104% in assay [19]; 102% in [12]. Further, the growth in [13] is 100%; in assay [14] it was 97.2%; in assay [15] it was 106%; in assay [16], 103%; in assay [17] it was 105%.
`O=C(CBr)Nc1ccccc1`: the growth in assay [1] is 42.6%; in assay [2], 48.1%; in [3], 100%; in assay [4], 98%; in [18] it was 128%; in assay [5], 92.5%. Further, the growth was 113% in assay [6]; 106% in assay [7]; 98.3% in assay [8]; 99.9% in [9]; 103% in [10]; 92.6% in [11]. Further, the growth in assay [12] is 102%; in assay [13], 59.9%; in assay [14], 68.6%; in [15] it was 84.7%; in assay [16], 105%; in assay [17], 102%.
`O=[P+](O)c1ccccc1`: the growth in assay [1] was 107%; in assay [2], 102%; in assay [4] it was 99.9%; in [18] it was 108%; in assay [5] it was 114%; in assay [6], 101%. Moreover, the growth in assay [7] was 115%; in [8] it was 109%; in assay [9] it was 106%; in [10], 106%; in assay [11], 99.9%; in assay [12], 118%. Besides, the growth was 106% in assay [13], 95.9% in assay [14], 100% in assay [15] and 107% in assay [17].
Turning to `NNc1ccccc1`, the growth in assay [1] was 73.1%; in [2], 53%; in assay [4], 100%; in assay [18], 90.2%; in [5], 102%; in [6] it was 99.6%. For the same molecule, the growth is 88.4% in assay [7]; 97.7% in assay [8]; 109% in assay [9]; 83.1% in assay [10]; 53.9% in [11]; 88.6% in assay [12]. Further, the growth was 64.5% in assay [13], 78.4% in assay [15], 104% in assay [16] and 64.7% in assay [17].
For `O=C(O)c1cc(Cc2ccc(O)c(C(=O)O)c2)ccc1O` (tested in a mixture with another compound), the growth is 54.3% in assay [1]; 80.4% in assay [2]; -5.46% (active) in assay [3]; 68.1% in assay [4]; 65.1% in assay [18]; 66.9% in [5]. Besides, the growth was 95.4% in assay [6]; -81.4% (active) in [7]; 70.4% in assay [8]; 72.6% in [9]; 75.7% in assay [10]; 53.1% in [11]. Further, the growth in [12] is 72.7%; in assay [13], 64.6%; in assay [15] it was 45.1%; in assay [16], 53.9%; in assay [17], 65.9%.
Consider `COS(=O)(=O)c1ccccc1`, for which the growth was 85.4% in assay [1]; 71.1% in [2]; 89.9% in assay [3]; 101% in assay [4]; 104% in assay [18]; 110% in assay [5]. Also, the growth in assay [6] was 101%; in [7], 120%; in [8], 110%; in assay [9], 110%; in assay [10] it was 107%; in [11], 104%. Further, the growth in [12] was 108%; in assay [13] it was 108%; in [15] it was 102%; in assay [16] it was 101%; in assay [17] it was 104%.
